PubChem BioAssay AID743415 (Broad Institute, 2014)
Entries with a potency or affinity are not part of this list. Activity calls are given as the source filed them.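 Rule for the calls: active = compounds lowering Shn3 expression whose fitted half-maximal concentration is at most twice the top valid dose; inconclusive = flat partial decrease or an invalid curve fit; inactive = the rest.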

Experiment: reduction of endogenous Shn3 mRNA, dose response, qPCR, Clone20 cells, cherry-pick (AID 743415)
Details: overnight; series mostly up to 35 µM
In the case of Cc1ccc(-c2nc3ncccc3o2)cc1NC(=O)c1sc2ccccc2c1Cl, the outcome is reported as “inactive”. With CCCCOCCCNc1ncnc2c1[nH]c1ccccc12 the outcome was “inactive”. For O=C(Nc1nc(-c2ccccc2)cs1)C1CCCCN1S(=O)(=O)c1ccccc1 (stereo unspecified), the outcome was “inactive”. In the case of CCOc1cc(CNCCc2ccc(S(N)(=O)=O)cc2)ccc1OCc1ccccc1, the outcome is reported as “inactive”. In the case of COc1ccc(-c2cc(C(F)(F)F)nc(S(C)(=O)=O)n2)cc1, the outcome is reported as “inactive”. With COc1ccc(C(=O)Nc2nc3ccccc3s2)c(OC)c1 the outcome was “inactive”. With CC(C)(C)C(=O)Nc1ccc(NC(=O)c2ccco2)nc1 the outcome was “inactive”. In the case of Cc1ccc(CNC(=O)c2cc3c(C)nc4ccccc4c3o2)cc1, the outcome is reported as “inactive”. With COc1ccccc1NS(=O)(=O)c1cc(NC(=O)c2ccc(Cl)nc2)ccc1Cl the outcome was “inactive”. For CCOC(=O)N1CCN(c2ccc(S(=O)(=O)N(Cc3ccccc3)Cc3ccccc3)cn2)CC1, the outcome was “inactive”. In the case of Cn1c(=O)c2c(nc(NCc3ccco3)n2CCc2ccccc2)n(C)c1=O, the outcome is reported as “inactive”. With CC1CCCC(NC(=O)c2cccc(S(=O)(=O)N3CCN(c4ccccc4)CC3)c2)C1C (stereo unspecified) the outcome was “inactive”. With COc1ccc(NS(=O)(=O)c2ccc(OC)c(N(C)S(=O)(=O)c3ccc(Cl)cc3)c2)cc1 the outcome was “inactive”. With Cn1nc(CC(=O)Nc2ccc3c(c2)OCCO3)c2ccccc2c1=O the outcome was “inactive”. In the case of Nc1ncnc2c1c(-c1ccc(Oc3ccccc3)cc1)cn2C1CCCC1, the outcome is reported as “inactive”. With Cc1onc(-c2ccccc2Cl)c1C(=O)N(C)C1CCCCC1 the outcome was “inactive”. With Oc1ccc(-c2n[nH]c(C(F)(F)F)c2-c2ccccc2)c(O)c1 the outcome was “inactive”. With O=C(c1cc(COc2ccc3ncccc3c2)on1)N1CCCCCC1 the outcome was “inactive”. For CCC(C)c1ccc(S(=O)(=O)N2CCN(C(=O)c3ccc(Cl)c(S(=O)(=O)N4CCOCC4)c3)CC2)cc1 (stereo unspecified), the outcome was “inactive”. In the case of Cc1ccc([C@@H]2CC(=O)[C@@H]3CN(S(=O)(=O)c4ccccc4C)[C@H](c4ccc(Cl)cc4)C[C@@H]3N2S(=O)(=O)c2ccc(C)cc2)cc1, the outcome is reported as “inactive”. For Cc1ccc(NC(=O)c2ccc(Cl)c(N3C(=O)C=CC3=O)c2)cc1, the outcome was “inactive”. In the case of COCOCCn1cc(CN2CCS(=O)(=O)N(Cc3ccc(-c4ccc(Cl)c(Cl)c4)cc3)C(C(C)C)C2=O)nn1 (stereo unspecified), the outcome is reported as “inactive”. For Cc1cccc(-c2noc(CN(C(=O)C(c3ccccc3)c3ccccc3)C(C)C)n2)c1, the outcome was “inactive”. In the case of COc1ccccc1NC(=O)Cn1cc(C(=O)C2CC2)c2ccccc21, the outcome is reported as “inactive”. With CCc1ccccc1NC(=O)COC(=O)c1c(C)nsc1NC the outcome was “inactive”. With CN(c1ccccc1)S(=O)(=O)c1cccc(NC(=O)CSc2nncs2)c1 the outcome was “inactive”. In the case of O=C(CSc1nnc(-c2cccnc2)s1)Nc1ccnc2ccccc12, the outcome is reported as “inactive”. In the case of CCOc1ccc(N(C)S(=O)(=O)c2cc(-c3cc(C)no3)ccc2C(C)C)cc1, the outcome is reported as “inactive”. For c1ccc(-c2noc(-c3ccc4ccccc4c3)n2)nc1, the outcome was “inactive”. In the case of CCCCN1CC(COCc2ccccc2)Oc2cccc(Oc3ccc(C(C)C)cc3)c2S1(=O)=O (stereo unspecified), the outcome is reported as “inactive”. In the case of Cc1ccc2nc(NC(=O)C3CCN(S(=O)(=O)c4ccc5c(c4)oc(=O)n5C)CC3)sc2c1, the outcome is reported as “inactive”. With CCn1cc(CN(C)S(=O)(=O)c2ccc3ccccc3c2)c(C)n1 the outcome was “inactive”. In the case of CC(=O)Nc1ccc(OCC(=O)Nc2ccc(Cl)c(S(=O)(=O)N3CCOCC3)c2)cc1, the outcome is reported as “inactive”. For Cc1ccc(NC(=O)c2cc(S(=O)(=O)NCCC3=CCCCC3)ccc2F)cc1F, the outcome was “inactive”. For c1ccc(CNc2ncnc3scc(-c4cccs4)c23)nc1, the outcome was “inactive”. For CC(C)c1nc(SCC(=O)Nc2cccc(C(F)(F)F)c2)c2c(=O)n(C)c(=O)n(C)c2n1, the outcome was “inactive”.
